Screening results deposited in PubChem by Sanford-Burnham Center for Chemical Genomics.
CYP2C9 inh: blockers of cytochrome P450 2C9 activity – biochemical, luminescence, ADME assay, primary screen | P11712 | CYP2C9 Supersomes, luciferin-H conversion | inhibition, % at 5 µM | 96,000 compounds, 20% hits | AID 777, 2007;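 active means blocking of liver enzyme CYP2C9 beyond about 50% at 5 µM, limit read from the data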
CYP2C9 act: human CYP2C9 activators, primary screen, biochemical, luminescence; Cytochrome P450 2C9 (Homo sapiens), P11712; recombinant CYP2C9, luciferin-H conversion; stronger effect = higher value; factor 1 = untreated enzyme, 0 = blocked; activation factor at 5 µM; 96,000 compounds, 1.4% hits;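 active means activation factor of 2 or more for CYP2C9 at a 5 µM dose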;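 further: 0 = sulfaphenazole-blocked wells and 1 = vehicle-only wells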
PLAP act: PLAP enzyme activators, biochemical, luminescence, HTS; Alkaline phosphatase, placental type (Homo sapiens), P05187; purified PLAP enzyme, luminescent substrate read-out; stronger effect = higher value; activation fold at 20 µM; 96,000 compounds, 1.2% hits; AID 696, 2007; in the data active means activation fold above about 2
Target sequence (P05187 whole entry, looked up): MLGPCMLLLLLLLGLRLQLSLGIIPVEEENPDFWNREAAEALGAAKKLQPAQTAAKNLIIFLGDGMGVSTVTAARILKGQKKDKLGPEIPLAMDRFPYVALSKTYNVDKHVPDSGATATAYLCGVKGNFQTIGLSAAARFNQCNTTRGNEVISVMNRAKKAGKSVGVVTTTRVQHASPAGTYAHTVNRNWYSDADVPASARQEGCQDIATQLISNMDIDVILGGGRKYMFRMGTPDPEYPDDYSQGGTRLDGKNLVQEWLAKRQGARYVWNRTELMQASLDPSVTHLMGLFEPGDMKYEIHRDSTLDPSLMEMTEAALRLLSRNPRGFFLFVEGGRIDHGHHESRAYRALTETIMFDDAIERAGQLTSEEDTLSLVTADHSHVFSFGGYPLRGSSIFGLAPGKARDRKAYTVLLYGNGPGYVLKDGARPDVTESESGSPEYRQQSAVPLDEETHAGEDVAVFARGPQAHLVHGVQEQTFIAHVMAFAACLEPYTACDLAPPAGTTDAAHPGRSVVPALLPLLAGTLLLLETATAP
CYP2C19 act: human CYP2C19 activators, primary screen, biochemical, luminescence; 96,000 tested, under 10 active; recombinant CYP2C19, luciferin-H EGE luminescence; stronger effect = higher value; 0 = fully inhibited enzyme, 1 = untreated enzyme; activation factor at 5 µM;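 active means activation factor of at least 2 at 5 µM in the primary screen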;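 further: 0 = wells with 2.5 mM tranylcypromine and 1 = vehicle-only wells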
CYP2C19 inh: blockers of cytochrome P450 2C19 activity – biochemical, luminescence, ADME assay, primary screen. P33261. CYP2C19 Supersomes, luciferin-H EGE luminescence, 30 min. inhibition, % at 5 µM. 96,000 compounds, 21% hits;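 active means CYP2C19 inhibition above a set limit at 5 µM in the primary screen, cut at about 50% in these data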;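 further: plate controls were negative control wells for no effect and 2.5 mM tranylcypromine positive control for full effect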
Starred values were filed as active, the others as inactive; x = no result given. In the library only some 31% were active in any assay of this set; here they are far more common.

SMILES | CYP2C9 inh | CYP2C9 act | PLAP act | CYP2C19 act | CYP2C19 inh
CCCCN(C(=O)CNC(=O)c1ccco1)C(C(=O)NC1CCCC1)c1ccc(OC)cc1 (centres undefined) | 12.5 | 0.9 | 1.2 | 0.6 | 39.3
O=c1[nH]c2cc3c(cc2cc1C(c1nnnn1CC1CCCO1)N1CCCC1)OCO3 (centres undefined) | -10.5 | 1.1 | 1.4 | 1 | 3.9
ONC(=Nc1ccc(Cl)cc1)c1ccc(Cl)cc1 | 55.4* | 0.4 | 0.8 | 0.3 | 70.8*
CCOC(=O)C1CCCN(C(=O)C2CCCN(S(=O)(=O)c3ccc4c(c3)oc(=O)n4C)C2)C1 (centres undefined) | 80.6* | 0.2 | 1.5 | 0.7 | 28.0
O=C1CN(C(=O)c2ccccc2F)c2ccccc2N1 | 7.3 | 0.9 | 0.8 | 0.7 | 29.8
COc1ccc(C)cc1NS(=O)(=O)c1cc(C)ccc1C | 21.8 | 0.8 | 0.9 | 0.6 | 41.4
COc1ccc(-c2cc(-c3cc(OC)ccc3O)[nH]n2)cc1 | 37.9 | 0.6 | 2.3* | 0.9 | 13.4
Cc1ccc(S(=O)(=O)N2CCOCC2)cc1C(=O)N1CCOCC1 | -4.7 | 1 | 1 | 1 | 1.6
CCn1c(CNC(=O)c2cccc(C)c2)nc2ccccc21 | -83.3 | 1.8 | 0.9 | 0.8 | 19.1
CCOC(=O)C1=C(C)NC(SCC(N)=O)=C(C#N)C1c1ccncc1 (centres undefined) | 75.4* | 0.2 | 0.9 | 0.2 | 81.5*
Cc1ccc(S(=O)(=O)NCCCOC(=O)Nc2ccncc2)cc1 | 99.9* | 0 | 0.9 | 0.1 | 91.5*
CC(C)n1nc(C(=O)Nc2nnc(SCc3c(Cl)cccc3Cl)s2)c2ccccc2c1=O | 86.4* | 0.1 | 1.7 | 0.3 | 66.4*
CSc1nc2nc3c(c(=O)n2[nH]1)CCCC3 | 11.4 | 0.9 | 1 | 1.1 | -7.2
CC(=O)OCc1c(C(F)(F)F)nn(C)c1Oc1ccccc1 | 21.7 | 0.8 | 1.1 | 0.1 | 91.7*
Cc1ccc(-n2nnnc2SC(C)C(N)=O)c(C)c1 (centres undefined) | -19.2 | 1.2 | 0.9 | 0.8 | 15.5
CCN(CC)S(=O)(=O)c1ccc(NC(=O)Cn2c(=O)sc3ccccc32)cc1 | 70.4* | 0.3 | 1.8 | 1.1 | -6.7
O=C1CC(c2ccc3c(c2)OCO3)CN1 (centres undefined) | -7.7 | 1.1 | 1.1 | 1 | -1.6
O=C(NC1=NCCS1)NC12CC3CC(CC(C3)C1)C2 | 15.4 | 0.8 | 1.2 | 0.8 | 18.8
O=C(CNC1CCCCCC1)Nc1ccc(S(=O)(=O)NC2CC2)cc1 | 29.3 | 0.7 | 0.8 | 0.7 | 25.4
C=CCOc1cccc(C2C(C(=O)c3ccc(C)o3)=C(O)C(=O)N2Cc2ccncc2)c1 (centres undefined) | 61.8* | 0.4 | 1.1 | 0.9 | 11.5
CCCCOc1ccc(C(=O)NCC(=O)OC2CCOC2=O)cc1 (centres undefined) | -11.2 | 1.1 | 0.8 | 1.2 | -16.4
COc1ccc(NC(=O)c2ccc(COc3ccccc3Br)o2)cc1OC | 73.1* | 0.3 | 1 | 0.6 | 36.5
CC(=O)c1ccc(NS(=O)(=O)c2cccc(C)c2)cc1 | 95.3* | 0 | 0.9 | 0 | 99.4*
CCN1c2ccccc2-c2nc3ccccc3n2C1c1ccccn1 (centres undefined) | 34.1 | 0.7 | 1.1 | 0.9 | 10.3
COc1cc(/C=N/N(C)c2ccccc2)cc(Cl)c1O | 58.0* | 0.4 | 0.9 | 0.5 | 52.2*
SMILES | CYP2C9 inh | CYP2C9 act | PLAP act | CYP2C19 act | CYP2C19 inh
COc1ccc(C(=O)N2CCCC(c3nc(-c4ccc(OC)c(OC)c4)no3)C2)c(OC)c1 (centres undefined) | 61.4* | 0.4 | 1.4 | 0.6 | 40.0
CCOP(=O)(c1ccccc1)c1nc(-c2ccccc2C)oc1N1CCCCC1 (centres undefined) | 9.9 | 0.9 | 1.8 | 0.9 | 7.6
O=C(CSc1c[nH]c2ccccc12)NCC1CCCO1 (centres undefined) | -16.7 | 1.2 | 1.1 | 0.5 | 53.5*
COc1ccc([N+](=O)[O-])cc1NC(=S)Nc1ccccc1 | 42.1 | 0.6 | 0.8 | 0.5 | 50.4*
CSC1=NCCN1C(=O)c1ccc(S(=O)(=O)N(C)C)cc1 | 6.0 | 0.9 | 0.9 | 0.8 | 15.2
COc1ccc(-c2csc(N(CC3CCCO3)C(=O)c3ccco3)n2)cc1 (centres undefined) | -0.7 | 1 | 1 | 1.1 | -6.5
CCOC(=O)c1c(N)sc2c1CCC(CC)C2 (centres undefined) | 5.9 | 0.9 | 1 | 0.8 | 22.4
COc1cc2c(C(=O)N3CCCc4ccccc43)cn(C)c(=O)c2cc1OC | 10.7 | 0.9 | 1.6 | 0.7 | 26.0
Cc1nc2ccc(N3C(=O)CCC3=O)cc2[nH]1 | -9.5 | 1.1 | 1.1 | 1.1 | -14.3
Cc1cccc2c(SCC(=O)NCC3CCCO3)nc(-c3ccc(F)cc3)nc12 (centres undefined) | 48.1 | 0.5 | 1.2 | 0.5 | 51.5*
COc1ccc(-c2cnn3c4c(c(C)nc23)CCN4C2CCCC2)cc1OC | -17.0 | 1.2 | 1.2 | 1 | -0.1
CCN1CCN(S(=O)(=O)c2cccs2)CC1 | -13.0 | 1.1 | 1 | 1.1 | -8.3
CCS(=O)(=O)N1CCC(NC(=O)c2cc(OC)cc(OC)c2)CC1 | -0.6 | 1 | 1 | 0.8 | 17.2
CC(=O)c1ccc(OCC(O)Cn2nnc3ccccc32)cc1 (centres undefined) | 71.7* | 0.3 | 1.3 | 0.2 | 76.0*
N[C@@H](Cc1ccccc1)c1nnc(SCc2ccccc2Cl)o1 | 36.3 | 0.6 | 1.2 | 0.2 | 78.9*
CCCc1nnc(SCC(=O)N2CCCC(C)C2)n1CC1CCCO1 (centres undefined) | 0.9 | 1 | 1 | 0.8 | 22.8
CC(C)(C)c1nc2c(C#N)c(-c3ccc(Cl)cc3)ccn2n1 | 84.5* | 0.2 | 1.7 | 0.3 | 67.1*
CN(Cc1cc2ccccc2[nH]c1=O)S(=O)(=O)c1ccccc1 | 45.1 | 0.5 | 0.9 | 0.2 | 78.7*
Cc1ccc(C(=O)COC(=O)c2cc(Cl)nc3ccccc23)cc1C | -104.5 | 2* | 1 | 0.8 | 20.9
O=C(Cn1cnc2c(cnn2-c2ccc(Cl)cc2)c1=O)NCCc1ccccc1 | 19.9 | 0.8 | 0.8 | 0.6 | 40.8
CC(C)c1ccc(C2C(C#N)=C(N)N3C(=C2C#N)Sc2ccccc23)cc1 (centres undefined) | 21.0 | 0.8 | 1.2 | 0.3 | 66.7*
COC(=O)c1ccccc1NC(=O)C1CC(=O)N(c2ccccc2)C1 (centres undefined) | 7.9 | 0.9 | 0.8 | 0.8 | 18.7
O=C(OCn1ncc(Cl)c(Cl)c1=O)c1ccccc1Cl | -16.6 | 1.2 | 0.9 | 0.2 | 77.5*
N#Cc1c2n(c3c(=O)n(CC(=O)c4ccc(Br)cc4)cnc13)CCCC2 | 13.5 | 0.9 | 1 | 0.5 | 53.4*
Cc1cc2ccccc2c(=O)n1CC(=O)N1CCN(c2cccc(Cl)c2)CC1 | -19.8 | 1.2 | 1 | 1.1 | -7.8
O=C(NC1CCSC1=O)c1ccccc1 (centres undefined) | 8.3 | 0.9 | 1 | 1 | 1.2
CN1CCN(S(=O)(=O)c2ccc3ccccc3c2)CC1 | -145.6 | 2.5* | 0.9 | 0.9 | 7.5
CCOC(=O)c1cnn(CCOC(=O)C2CC2)c1NC(=O)C1CC1 | 10.3 | 0.9 | 1.1 | 0.8 | 19.3
